# Test results as given in PubChem BioAssay.
# Inconclusive results are not listed. Activity calls are given as the source filed them. Unless noted, no rule for the calls is given here.
# Experiments:
# [1] = circadian clock period modulators, cell-based, LOPAC library, luminescence reporter (AID 2774); settings: circadian reporter cells, at 7 µM, actives lie on both sides;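 also: values are relative to mean of DMSO wells on each plate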
# [2] = system: Hepatitis C virus NS3 helicase; assay: HCV NS3 helicase inhibitors, primary screen, biochemical, fluorescence polarization, LOPAC1280 library (AID 687035; in the data active = inhibition above about 37%); settings: Purified HCV NS3 helicase, Cy5-dT15 ssDNA binding fluorescence polarization; stronger effect = higher value; concentration not given here
# [3] = Cy5 fluorescence quenching or enhancement artefacts, artefact control for HCV NS3 helicase inhibitor project, biochemical, LOPAC1280 (AID 687037); settings: Cy5-DNA-NS3h complex fluorescence interference counterscreen
# [4] = target: ATP-dependent translocase ABCB1 (Homo sapiens) (UniProt P08183); assay: MDR1 (ABCB1) efflux transporter inhibition, cell-based (AID 377; in the data active = fluorescence slope change above about 50%); settings: MDR1-expressing cells, fluorescent substrate accumulation slope; stronger effect = higher value; concentration not given here
# Chain of ATP-dependent translocase ABCB1 (Homo sapiens) (P08183 whole entry, looked up): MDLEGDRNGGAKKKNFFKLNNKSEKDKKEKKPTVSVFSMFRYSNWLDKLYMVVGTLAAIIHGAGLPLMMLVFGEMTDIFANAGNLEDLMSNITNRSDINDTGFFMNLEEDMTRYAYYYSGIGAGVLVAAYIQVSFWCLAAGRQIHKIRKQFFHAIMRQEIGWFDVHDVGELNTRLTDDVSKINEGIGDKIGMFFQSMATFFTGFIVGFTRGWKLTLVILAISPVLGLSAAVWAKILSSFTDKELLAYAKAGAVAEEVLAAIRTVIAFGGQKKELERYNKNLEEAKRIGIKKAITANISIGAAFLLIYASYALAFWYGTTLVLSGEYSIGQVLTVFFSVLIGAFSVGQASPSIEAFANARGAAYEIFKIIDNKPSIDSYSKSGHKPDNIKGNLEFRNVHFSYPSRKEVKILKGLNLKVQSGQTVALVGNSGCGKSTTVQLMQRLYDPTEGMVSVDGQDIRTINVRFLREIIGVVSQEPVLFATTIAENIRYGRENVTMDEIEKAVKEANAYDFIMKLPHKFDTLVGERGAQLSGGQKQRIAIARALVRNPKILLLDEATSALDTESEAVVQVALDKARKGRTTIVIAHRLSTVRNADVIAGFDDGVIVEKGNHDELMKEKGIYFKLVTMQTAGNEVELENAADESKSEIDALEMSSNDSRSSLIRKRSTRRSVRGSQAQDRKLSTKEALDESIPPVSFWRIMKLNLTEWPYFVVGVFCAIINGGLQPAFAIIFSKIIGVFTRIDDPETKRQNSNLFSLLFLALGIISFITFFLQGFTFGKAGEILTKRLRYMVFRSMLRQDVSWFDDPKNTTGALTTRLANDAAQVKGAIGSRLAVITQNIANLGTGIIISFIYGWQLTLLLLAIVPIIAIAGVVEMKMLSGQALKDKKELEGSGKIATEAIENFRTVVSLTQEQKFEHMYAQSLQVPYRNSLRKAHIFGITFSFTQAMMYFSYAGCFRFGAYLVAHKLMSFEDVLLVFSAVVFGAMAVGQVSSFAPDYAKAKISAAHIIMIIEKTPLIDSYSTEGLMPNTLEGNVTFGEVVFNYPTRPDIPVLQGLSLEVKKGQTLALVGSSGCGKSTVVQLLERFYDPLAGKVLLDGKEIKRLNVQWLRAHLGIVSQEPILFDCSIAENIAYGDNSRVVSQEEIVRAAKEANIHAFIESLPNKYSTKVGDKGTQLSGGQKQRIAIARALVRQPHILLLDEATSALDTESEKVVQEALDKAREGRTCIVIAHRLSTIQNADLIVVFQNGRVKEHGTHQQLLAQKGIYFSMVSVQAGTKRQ
# [5] = hESC survival regulators, cell-based (AID 493140); settings: human embryonic stem cell survival screen; stronger effect = higher value;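 also: cells exposed to compounds for four days before counting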
# [6] = liver-stage malaria parasite growth inhibition, primary screen, cell-based, HepG2, luciferase luminescence, HepG2 viability (AID 624349; in the data active = parasite load remaining mostly below about 12%, no sharp cut-off; inactive = mostly above about 10%;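 also: 100% = mean of DMSO negative control wells on the same plate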); settings: P. berghei liver stage in HepG2, luciferase luminescence, concentration not given here; parasite load remaining: stronger effect = lower value; viability: measured here: HepG2 viability without parasites
smiles,measurement,setting,value
COc1ccccc1NC(=O)Nc1nc(-c2cccnc2)nc2ccccc12,period change,[1],-0.005 h (inactive)
NC(=S)NCCCC(N)C(=O)O (configuration not stated),period change,[1],-0.05 h (inactive)
COc1ccccc1N1CCN(CCN(C(=O)c2ccc(I)cc2)c2ccccn2)CC1,period change,[1],0.08 h (inactive)
same,inhibition,[2],-4% (inactive)
same,fluorescence ratio (interference),[3],0.9 (inactive)
Cc1ccccc1CNc1ncnc2c1ncn2C1OC(CO)C(O)C1O (configuration not stated),period change,[1],-0.235 h (inactive)
COc1ccc2cc3n(c(=O)c2c1OC)CCc1cc2c(cc1-3)OCO2,fluorescence slope change,[4],57.9% (active)
CC(COc1ccc(/C=C/c2ccccc2)cc1)[N+](C)(C)C (configuration not stated),period change,[1],-0.13 h (inactive)
same,inhibition,[2],-1% (inactive)
same,fluorescence ratio (interference),[3],1 (inactive)
CCCCCCCCCCCCCCCCOCC(COCC(F)(F)F)OP(=O)(O)OCO (configuration not stated),period change,[1],0.01 h (inactive)
CCCCCCCCCCCCCCCCCC(=O)NCC(COP(=O)([O-])OCC[N+](C)(C)C)OCC (configuration not stated),period change,[1],0.195 h (inactive)
CNC(=O)[C@H]1O[C@@H](n2cnc3c(N)ncnc32)C(O)[C@H]1O (some centres not stated),period change,[1],0.045 h (inactive)
CCCCN1CCC(n2c(=O)[nH]c3ccccc32)CC1,period change,[1],-0.16 h (inactive)
same,inhibition,[2],-2% (inactive)
same,fluorescence ratio (interference),[3],1 (inactive)
C[C@@H](Oc1ccc(Oc2cnc3ccc(Cl)cc3n2)cc1)C(=O)O,period change,[1],-0.01 h (inactive)
CC(=O)S[C@@H]1CC2=CC(=O)CC[C@]2(C)[C@H]2CC[C@@]3(C)[C@@H](CC[C@]34CCC(=O)O4)[C@H]12,fluorescence slope change,[4],162% (active)
O=C(O)[C@@H]1C[C@@H](C(=O)O)N1,period change,[1],-0.1 h (inactive)
same,inhibition,[2],-1% (inactive)
same,fluorescence ratio (interference),[3],1 (inactive)
N=C1Sc2ccccc2C2=NCCCN12,period change,[1],-0.035 h (inactive)
CCCCCCCCCCCCCCCCCCNC(=O)OCC(COP(=O)([O-])OCC[n+]1ccsc1)OC (configuration not stated),period change,[1],-0.05 h (inactive)
same,inhibition,[2],0% (inactive)
same,fluorescence ratio (interference),[3],1 (inactive)
On1ccccc1=S,fluorescence slope change,[4],9% (inactive)
Cc1ccccc1N1CCN(S(=O)(=O)C[C@]23CCC(CC2NC(=O)[C@@H](N)CCS(C)(=O)=O)C3(C)C)CC1 (some centres not stated),period change,[1],-0.06 h (inactive)
CC1Nc2ccccc2C1NC(=O)c1ccc(Cl)c(S(N)(=O)=O)c1 (configuration not stated),fluorescence slope change,[4],26.2% (inactive)
O=C(O)CCCC[C@@H]1SCC2NC(=O)NC21 (some centres not stated),fluorescence slope change,[4],79.8% (active)
C=N[C@@H](C(=O)N[C@@H]1C(=O)C2[C@@H](C(=O)O)C(C)(C)S[C@@H]21)c1ccccc1 (some centres not stated),fluorescence slope change,[4],10.1% (inactive)
CC(C)N1CCN(c2ccc(OC[C@@H]3CO[C@@](Cn4cncn4)(c4ccc(Cl)cc4Cl)O3)cc2)CC1,fluorescence slope change,[4],82.8% (active)
same,survival,[5],7.75 (inactive)
same,parasite load remaining,[6],57.7% (inactive)
same,viability,[6],72.8%
CC1OC(O[C@H]2/C=C/C=C/C=C/C=C/C=C/C=C/C=C/[C@H](C)[C@@H](O)[C@@H](C)[C@H](C)OC(=O)C[C@H](O)C[C@H](O)CC[C@@H](O)[C@H](O)C[C@H](O)C[C@]3(O)C[C@H](O)[C@@H](C(=O)O)[C@H](C2)O3)C(O)C(N)C1O (some centres not stated),fluorescence slope change,[4],94.6% (active)
same,survival,[5],10.9 (inactive)
same,parasite load remaining,[6],50.3% (inactive)
same,viability,[6],92.5%
CC1=C(C(=O)O)N2C(=O)[C@@H](NC(=O)[C@H](N)c3ccc(O)cc3)C2SC1 (some centres not stated),fluorescence slope change,[4],66.4% (active)
c1ccc2c(c1)CN1CCCCC1=N2,fluorescence slope change,[4],0.4% (inactive)
NCC1OC(OC2C(N)CC(N)C(O)C2O[C@@H]2O[C@H](CO)[C@H](OC3OC(CN)C(O)C(O)C3N)C2O)C(N)C(O)C1O (some centres not stated),fluorescence slope change,[4],78.1% (active)
COc1cc([C@@H]2c3cc4c(cc3[C@@H](O[C@@H]3O[C@@H]5CO[C@@H](C)O[C@H]5[C@H](O)[C@H]3O)C3COC(=O)[C@@H]32)OCO4)cc(OC)c1O (some centres not stated),fluorescence slope change,[4],20.9% (inactive)
same,survival,[5],0.25 (inactive)
same,parasite load remaining,[6],64.7% (inactive)
same,viability,[6],83.1%
CN(N=O)C(=O)N[C@@H]1C(O)OC(CO)[C@@H](O)[C@H]1O (some centres not stated),fluorescence slope change,[4],25.6% (inactive)
O=S(=O)(O)CCN1CCN(CCO)CC1,fluorescence slope change,[4],26.7% (inactive)
COc1cc2cc(N(C)CCCNC(=O)C3CCCO3)cc(N)c2cc1OC (configuration not stated),fluorescence slope change,[4],52.5% (active)
NCC1OC(OC2C(N)CC(N)C(OC3OC(CO)C(O)C(N)C3O)C2O)C(O)C(O)C1O (configuration not stated),fluorescence slope change,[4],9.9% (inactive)
same,survival,[5],5.58 (inactive)
same,parasite load remaining,[6],77.1% (inactive)
same,viability,[6],78.9%
NCC[C@H](O)C(=O)NC1CC(N)C(OC2OC(CN)C(O)C(O)C2O)C(O)C1OC1OC(CO)C(O)C(N)C1O (some centres not stated),fluorescence slope change,[4],13.3% (inactive)
same,survival,[5],1.75 (inactive)
same,parasite load remaining,[6],68.1% (inactive)
same,viability,[6],76.6%
CC(=O)Nc1c(I)c(C(=O)NC2[C@H](O)OC(CO)[C@@H](O)[C@H]2O)c(I)c(N(C)C(C)=O)c1I (some centres not stated),fluorescence slope change,[4],95.2% (active)
same,survival,[5],16.9 (inactive)
same,parasite load remaining,[6],81% (inactive)
same,viability,[6],75.5%
COC(=O)C1[C@H]2C[C@H]3c4[nH]c5ccccc5c4CCN3C[C@H]2CC[C@@H]1O (some centres not stated),fluorescence slope change,[4],78.8% (active)
C=C(C)[C@@H]1CC[C@]2(CO)CC[C@]3(C)[C@H](CC[C@@H]4[C@@]5(C)CCC(O)C(C)(C)[C@@H]5CC[C@]43C)[C@@H]12 (some centres not stated),survival,[5],7.33 (inactive)
Nc1cccc2c1C(=O)c1cccc(N)c1C2=O,fluorescence slope change,[4],105% (active)
COC1CC(O[C@H]2[C@H](C)[C@@H](OC3OC(C)CC(N(C)C)C3O)[C@@H](C)C[C@]3(CO3)C(=O)[C@H](C)[C@@H](O)[C@@H](C)[C@@H](C)OC(=O)[C@@H]2C)OC(C)C1O (some centres not stated),fluorescence slope change,[4],96.5% (active)
same,survival,[5],26.4 (inactive)
same,parasite load remaining,[6],84.7% (inactive)
same,viability,[6],90.7%
